Screening data as filed in PubChem BioAssay.
TDP1 inh: inhibitors of human tyrosyl-DNA phosphodiesterase TDP1; hit rate 0.28% among 350,000; Q9NUW8; Potency, µM (top dose mostly 130 µM), for inactives: top-dose activity change, negative = inhibition, usual class: inhibitors; recombinant TDP1, AlphaScreen DNA substrate cleavage; note: nearly all actives have a fitted effect of over 40% in size
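Recombinant human Tdp1 (E. coli-expressed, 1 nM final) preincubated with compounds 15 min at room temperature, then 5'-biotin/3'-phosphotyrosine-FITC DNA substrate (15 nM final) added for 5 min. AlphaScreen beads (10 ug/ml final) added 10 min; cleavage lowers signal.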
RECQ1 inh: inhibitors of human RECQ1 DNA helicase; P46063; RECQ1 DNA unwinding, red fluorescence kinetic read; Potency, µM (series often up to 57.3 µM), for inactives: top-dose activity, negative = inhibition, hits mostly inhibitors; hit rate 0.54% among 240,000; AID 2549;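 note: plate controls were vehicle for no effect and no enzyme for full effect; nearly all actives have a fitted effect of over 30% in size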
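RECQ1T1 50 nM; forked duplex (20 bp + 30-nt ss tails) 200 nM, ATP 2 mM final; pH 8.0, 2 mM MgCl2, 2.5 ug/ml poly(dI-dC); 15 min compound preincubation; discontinuous kinetic read over 2 h at RT.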
APEX1 inh: inhibitors of human APE1 endonuclease | recombinant APE1, TAMRA/BHQ-2 abasic DNA cleavage fluorescence | Potency, µM (series often up to 65.8 µM), for inactives: top-dose activity change, negative = inhibition, usual class: inhibitors | AID 2517 | hit rate 0.35% among 350,000;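 note: plate controls were vehicle for no effect and reference inhibitor for full effect; nearly all actives have a fitted effect of over 55% in size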
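Step 1: APE1 (0.75 nM) with compound, 15 min RT. Step 2: add 50 nM fluorophore/quencher THF duplex. Step 3: three fluorescence reads 60 s apart (525/598 nm); read 3 minus read 1 = reaction progress.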
KDM4E inh: inhibitors of human JMJD2E histone demethylase; B2RXH2; JMJD2E catalytic domain, FDH-coupled NADH fluorescence (FDH is formaldehyde dehydrogenase); Potency, µM (titrated, usually from 57.1 µM), inactives show top-dose activity change, negative = inhibition, hits mostly inhibitors; hit rate 1.6% among 230,000; AID 2147; active = well fitted inhibition curve with a large enough effect, not every such curve was filed as active; inconclusive = small, poorly fitted or top-dose-only effect, or another doubt; inactive = no such curve, though single readings can be large or run the other way;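 note: 0% = wells with enzyme and -100% = buffer wells without enzyme; nearly all actives have a fitted effect of over 50% in size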
BLM helicase inh: blocks DNA unwinding by human BLM helicase; P54132; Potency, µM (doses to about 56.1 µM), inactives show at the top dose activity change, negative = inhibition, usual class: inhibitors; hit rate 0.2% among 350,000; recombinant BLM DNA unwinding, fluorescence dequenching;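 note: plate controls were vehicle for no effect and no enzyme for full effect; nearly all actives have a fitted effect of over 35% in size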
Target sequence (P54132 whole entry, looked up): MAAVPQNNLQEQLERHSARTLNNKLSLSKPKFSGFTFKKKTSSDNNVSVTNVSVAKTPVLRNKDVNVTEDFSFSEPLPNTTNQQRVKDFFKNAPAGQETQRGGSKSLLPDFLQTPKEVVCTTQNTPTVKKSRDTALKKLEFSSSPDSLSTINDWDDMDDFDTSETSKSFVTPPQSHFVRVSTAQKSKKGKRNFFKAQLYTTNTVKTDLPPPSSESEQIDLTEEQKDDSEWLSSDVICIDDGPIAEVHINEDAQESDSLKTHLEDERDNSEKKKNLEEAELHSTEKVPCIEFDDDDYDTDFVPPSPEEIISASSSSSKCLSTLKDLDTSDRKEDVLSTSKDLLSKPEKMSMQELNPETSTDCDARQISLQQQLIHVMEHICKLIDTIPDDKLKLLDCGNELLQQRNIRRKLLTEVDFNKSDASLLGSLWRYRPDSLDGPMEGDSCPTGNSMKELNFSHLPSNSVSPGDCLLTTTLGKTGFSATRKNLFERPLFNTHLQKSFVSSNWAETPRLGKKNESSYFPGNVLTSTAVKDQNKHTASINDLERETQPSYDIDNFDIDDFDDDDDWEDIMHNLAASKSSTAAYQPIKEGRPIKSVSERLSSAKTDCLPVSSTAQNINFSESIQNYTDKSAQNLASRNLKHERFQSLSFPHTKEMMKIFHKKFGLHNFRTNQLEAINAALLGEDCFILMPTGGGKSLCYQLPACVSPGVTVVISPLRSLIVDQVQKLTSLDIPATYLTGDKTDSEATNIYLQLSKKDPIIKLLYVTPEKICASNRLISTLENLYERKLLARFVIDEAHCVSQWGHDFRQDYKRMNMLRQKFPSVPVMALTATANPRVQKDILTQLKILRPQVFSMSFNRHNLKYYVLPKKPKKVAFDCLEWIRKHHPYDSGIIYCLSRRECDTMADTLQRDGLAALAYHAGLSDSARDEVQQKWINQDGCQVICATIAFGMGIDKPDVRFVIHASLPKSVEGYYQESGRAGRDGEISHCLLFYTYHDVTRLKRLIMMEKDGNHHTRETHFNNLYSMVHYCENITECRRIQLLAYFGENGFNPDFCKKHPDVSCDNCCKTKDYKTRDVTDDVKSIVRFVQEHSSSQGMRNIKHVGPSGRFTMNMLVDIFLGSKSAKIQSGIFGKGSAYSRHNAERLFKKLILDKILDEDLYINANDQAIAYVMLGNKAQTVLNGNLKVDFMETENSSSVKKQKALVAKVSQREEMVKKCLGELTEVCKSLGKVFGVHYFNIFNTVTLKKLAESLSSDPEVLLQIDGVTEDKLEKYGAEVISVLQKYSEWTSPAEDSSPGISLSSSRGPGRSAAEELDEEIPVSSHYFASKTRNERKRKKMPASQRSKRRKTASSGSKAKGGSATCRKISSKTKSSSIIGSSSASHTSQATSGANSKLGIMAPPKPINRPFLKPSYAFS
L3MBTL1 inh: blocks human L3MBTL1. Q9Y468. AlphaScreen L3MBTL1–H3K9me1 peptide binding. Potency, µM (titrated, usually from 57.1 µM), for inactives: at the highest dose activity, negative = inhibition, actives largely listed as inhibitors. AID 485360. hit rate 0.66% among 230,000; note: nearly all actives have a fitted effect of over 60% in size
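Read-out is AlphaScreen signal from streptavidin donor and nickel chelate acceptor beads (10 ug/mL final each) bridging L3MBTL1 (50 nM) and biotinylated K9-monomethylated H3(1-15) peptide (75 nM), after 30 min compound exposure at room temperature.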
Active calls of the source: *; i = inactive; ? = inconclusive; . = no result given; ! = repeats disagree; [ ] = another dose, or the depositor's remark. Many of the other results were omitted from the sample, so hits are more common in it than they were. Unless noted, calls come from the whole dose curve; as a rule, active = well fitted curve in the direction sought with a large enough effect; inconclusive = small, poorly fitted or top-dose-only effect, or another doubt; inactive = no such curve, though single readings can be large; an effect the other way counts as inactive or inconclusive. Unless noted, % is set by controls: 0 for no effect and ±100 for the full control effect; potency is the fitted concentration of half-maximal effect.

SMILES	TDP1 inh	RECQ1 inh	APEX1 inh	KDM4E inh	BLM helicase inh	L3MBTL1 inh
CC(/C=C/c1ccco1)=N\NC(=O)CNc1ccc2ccccc2c1	8%	-4%	-8%	?	-8%	35µM*
O=[N+]([O-])c1cc([N+](=O)[O-])c2cccnc2c1Oc1ccccc1O	8%	-1%	-3%	22µM*	1%	?
O=C(NCc1ccccc1)c1cccc(COc2ccc3c(c2)CCC3)c1	-2%	-16%	-5%	?	-11%	13%
Cc1nn(-c2ccccc2)c2c1C(c1ccco1)C(C#N)=C(N)O2 (centres undefined)	10%	i	-20%	14µM*	-5%	-30%
CSc1nc(N)nc(SCC(=O)C23CC4CC(CC(C4)C2)C3)c1C#N	3%[56.1 µM]	-7%	-3%	-23%	-12%	12%
CC(C)CCCC(C)CCCC(C)CCCC(C)C(=O)O (centres undefined)	2%	-11%	-1%	.	?	.
COc1cc(CNc2ccc(N3CCCC3)cc2)cc(Cl)c1OC	0%	23%	0%	14µM*	-2%	?
COc1ccc(CN(Cc2ccccc2)C(=O)c2ccco2)cc1COc1ccc(NC(C)=O)cc1	4%	.	.	.	.	.
O=C1CC(c2ccc(O)c(O)c2)Oc2c1ccc(O)c2O (centres undefined)	.	1.6µM*	0.13µM*	6.3µM*	4µM*	.
O=C(N/N=C/c1ccc(O)c(O)c1O)/C(=C/c1ccc([N+](=O)[O-])cc1)NC(=O)c1ccccc1	12%	4%	1%	10µM*	-15%	.
Oc1ccc(/C=N/NC(=S)Nc2cccnc2)c(O)c1	5%	-5%	-2%	28µM*	2%	8.9µM*
COc1ccccc1/C=N/NC(=O)c1ccccc1Cl	0%	i	-6%	-6%	-5%	.
O=C(Nc1ccc(Cl)cc1)OCCN1CCN(Cc2ccccc2)CCC1=O	3%	i	11%	.	0%[75.6 µM]	.
COc1cc(F)c(S(=O)(=O)N2CCN(S(=O)(=O)c3cccc(NC(C)=O)c3)CC2)c(F)c1	2%	.	.	.	.	.
Oc1cc(-c2ccncc2)cc2cccnc12	5%	.	15%	.	.	7.1µM*
O=C(C1CC1)N1CCc2cc(S(=O)(=O)N3CCCc4ccccc43)ccc21	-1%	-10%	2%	3%	-3%	-5%
O=C(N/N=C/c1ccncc1)c1cccc(S(=O)(=O)Nc2ccc(Cl)cc2)c1	.	i	15%	3.5µM*	?	.
CCSC1=N/C(=C\c2ccc(-c3ccccc3[N+](=O)[O-])o2)C(=O)S1	9%	2%	?	?	0%	-26%
Cc1cc(C)c(S(=O)(=O)/N=C2\C=C(Nc3ccc(C(=O)O)cc3)C(=O)c3ccccc32)c(C)c1	7%	.	-22%	.	?	.
Cc1ccc(Cl)cc1N1CCN(C(=O)c2ccc(C)c(-n3c(C)nc4cccnc43)c2)CC1	11%	.	.	.	-7%	.
Cc1ccc(S(=O)(=O)N2CCCCC2)cc1C(=O)Nc1ncn[nH]1	50µM*	-19%	?	15%	-9%	-16%
Nc1ccc(N=Nc2ccccc2)c(N)c1	26%	-15%	5%	.	.	.
O=Nc1ccc(O)c2ncccc12	-7%	-19%	-5%	25µM*	-15%	?
Oc1c(Br)cc(Br)cc1/C=N/NC(=S)N[C@H]1CC2C=CC1C2 (some centres undefined)	11%	-24%	-3%	8.9µM*	-20%	-70%
Oc1ccc(N=C/C=C/c2cccc(Br)c2)cc1-c1nc2ccccc2s1	0%	-11%	-5%	25µM*	-23%	?
SMILES	TDP1 inh	RECQ1 inh	APEX1 inh	KDM4E inh	BLM helicase inh	L3MBTL1 inh
Cc1nnc2ccc(-c3ccc(NS(=O)(=O)c4ccccc4)cc3)nn12	0%	.	19%	.	.	-2%
CC(C)C[C@@H](NC(=O)[C@H](Cc1ccccc1)NC(=O)c1cnccn1)B(O)O	.	.	.	.	-2%	.
O=C(Cl)COCc1ccccc1	9%	17%	10%	.	0%	.
CCOc1ccc(S(=O)(=O)N2CCN(c3nc(-c4ccccc4)nc4ccccc34)CC2)cc1	0%	.	.	.	.	.
O=C(O)CCCNc1cc(N2CCN(C(=O)c3ccco3)CC2)c2noc3c2c1C(=O)c1ccccc1-3	5%	.	?	.	-29%	.
Cc1cc(C(c2ccc(C)o2)c2ccc(C)o2)c(O)c([N+](=O)[O-])c1	11%	-14%	12%	-21%	-10%	.
CC(C)c1ccc(OCC(=O)NCc2n[nH]c(=O)c3ccccc23)cc1	40µM*	.	13%	.	.	1%
N.N.O=C(O)C1(C(=O)O)CCC1.[Pt]	.	-29%	6.3µM*	11µM*	0%	.
CC(C)Cn1c(=O)c2ccccc2n2c(CCC(=O)NCc3ccccc3Cl)nnc12	4%	.	.	.	-2%	.
[O-]/C(=C(\C(=S)Nc1cccc2ccccc12)[n+]1cccc(CO)c1)c1ccc(Cl)s1	7%	i	-7%	13µM*	-6%	.
CN(Cc1nccs1)c1ncnc2ccc(-c3ccc4c(c3)OCO4)cc12	2%	.	.	.	.	.
COc1cccc(NC(=O)C(OC(=O)CNC(=O)c2ccccc2)c2ccccc2)c1 (centres undefined)	0%	.	.	.	.	.
CCCCCCCCCCCCCCCCn1cc[n+](Cc2ccccc2)c1C	2%	-24%	?	.	?	.
O=C(CSc1nc(-c2ccco2)nc2cc(=O)[nH]n12)Nc1ccc(F)cc1	0%	.	.	.	2%	.
Cc1cccc(Nc2ccccc2C(=O)O)c1C	0.011µM*!	-12%	22%	-10%	2%	-7%
CN=c1nc(-c2ccccc2)n(-c2ccccc2)s1	14%	i	5%	3.2µM*	.	2%
N#Cc1c(N)oc(-c2ccco2)c1-c1ccco1	?	i	?	1.6µM*	-5%	-19%
CCOC(=O)c1ccc(-n2cnc3c(c2=N)C(c2cccc(OC)c2)c2c(ccc4ccccc24)O3)cc1 (centres undefined)	3%	.	.	.	.	.
Oc1c(I)cc(Cl)c2cccnc12	11%	-12%	-6%	14µM*	-2%	?
COc1cc(NC(=O)c2cc([N+](=O)[O-])ccc2NC(=O)CNCc2ccccn2)cc(OC)c1	56µM*	.	0%	.	-1%	.
CC(Oc1ccc(Cl)cc1)C(=O)NNC(=S)NC(=O)c1ccco1 (centres undefined)	9%	0%	0%	20µM*	2%	7%
C=CCNC(=O)c1cc(-c2cccs2)on1	.	.	9%	.	.	.
CC(C)(C)OC(=O)Cc1nnc(-c2cc3ccccc3[nH]2)o1	0%	.	.	.	.	.
